From PubChem BioAssay (NCI) come the findings set out here.

About 83,000 compounds went through this panel and 20% of them were active in at least one assay; those are over-represented in the sample as a whole.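 Cell lines were cultured in 96-well plates, exposed to a single compound concentration, and assessed for percent growth 48 hours later.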 A number with no mark means an inactive call. Active and inactive are the calls of the source. How the source made its calls: active means growth percent below 10; inactive means the rest.

The test system of this test is IGROV1 ovarian. Put plainly: NCI-60 one-dose screen, 48 h (100 = growth as untreated, 0 = no growth, -100 = all killed). To be noted: 10 µM unless noted.
`COc1cc2c(cc1O)CC[C@@H]1[C@@H]2CC[C@]2(C)[C@@H](NCCN(C)C)CC[C@@H]12`: the growth is -74.8% (active).
As to `COc1cccc2c1C(=O)c1c(O)c3c(c(O)c1C2=O)C[C@](O)(C(=O)CO)C[C@H]3O[C@@H]1C[C@@H](NC(=O)CCCN(C)C2(c3ccc(F)cc3)CC3CCC2C3)[C@H](O)[C@@H](C)O1` (some centres not stated), the growth was 55.2%.
The figure for `O=c1cc(CSc2nnc(SCc3cc(=O)oc4c3ccc3ccccc34)o2)c2ccc3ccccc3c2o1` is 94.9%.
For the molecule `COc1cc2c(cc1O)CC[C@@H]1[C@@H]2CC[C@]2(C)[C@@H](OCCN(C)C)CC[C@@H]12`, the growth was 73.4%.
For the molecule `COc1ccc(-c2nnc(SCC(=O)c3ccc(Cl)cc3)o2)cc1`, the growth was 105%.
Regarding `NC(=NCCCOc1ccc(Cl)cc1)Nc1ccc(C(F)(F)F)cc1`, the growth is -20.5% (active).
As for `CCCCC[C@H]1C/C=C2/C(=O)C=C[C@@H]2C/C=C\CCCC(=O)O1`, the growth is -42.8% (active).
In the case of `CNC(=O)c1cc(Oc2ccc(NC(=O)Nc3ccc(Cl)c(OC(F)(F)F)c3)c(F)c2)ccn1` it was 46.4%; in that of `COc1ccc2c(c1)C(=O)/C(=C/c1cccnc1)CC2`, 101%; in that of `COc1cccc(-c2nc(SCC(=O)Nc3ccc(C(=O)/C=C/c4ccc(OC)c(OC)c4)cc3)[nH]c(=O)c2C#N)c1`, 103%.
On to `CCCn1c(=O)[nH]c(N)c([C@H]2c3ccccc3Oc3[nH]c(=O)n(CCC)c(=O)c32)c1=O`, for which the growth was 89%.
For the molecule `C=C1C(=O)O[C@H]2[C@H]1CC/C(COC(=O)NCc1ccc(OC)c(OC)c1)=C\CC[C@@]1(C)O[C@@H]21`, the growth is 61%.
As for `N#CN1CC[C@H](C(=O)Nc2cc3cc(C(N)=O)ccc3cn2)C1`, the growth is 15.7%.
On to `O=C1c2c(O)cc(O)cc2-c2c(-c3ccc(O)cc3)oc3cc(O)cc1c23`, for which the growth is 52.2%.
The figure for `O=C1/C(=C/c2ccccc2O)N=C2SCCCN12` is 91.3%; for `COc1ccc(CN2c3ccccc3Sc3ccccc32)c(C(F)(F)F)c1` it is 43.4%; for `COc1ccc(-c2nc(SCC(=O)Nc3ccc(C(=O)/C=C/c4ccc(Cl)cc4)cc3)[nH]c(=O)c2C#N)cc1` it is 111%.
Regarding `COc1ccc2c(c1)CC/C(=C\c1cncc(Br)c1)C2=O`, the growth was 94.8%.
For the molecule `COc1ccc2c(c1)C(=O)/C(=C/c1ccccn1)CC2`, the growth is 85.6%.
Regarding `Cc1nc(Nc2ccc(F)c(Cl)c2)sc1C(=O)O`, the growth was 19.3%.
For the molecule `CCOC(=O)c1sc(Nc2ccc(Cl)cc2)nc1C`, the growth is 19.3%.
For the molecule `CC(=O)c1cc(C(=O)c2ccc3c(c2)Sc2ccccc2N3)n2ccccc12`, the growth is 15%.
`CC(=O)O[C@H]1C(=O)[C@@]2(C)[C@H]([C@H](OC(=O)c3ccccc3)[C@]3(O)C[C@H](OC(=O)[C@H](OC(=O)CCC(=O)OC4CCC(S/N=C(N)/N=C(\N)N(C)C)CC4)[C@@H](NC(=O)c4ccccc4)c4ccccc4)C(C)=C1C3(C)C)[C@]1(OC(C)=O)CO[C@@H]1C[C@@H]2O` (some centres not stated): the growth was 43.1%.
In the case of `CC(=O)OC[C@H]1O[C@H](OC(C)=O)[C@H](NC(=O)/C=C/CCl)[C@@H](OC(C)=O)[C@@H]1OC(C)=O`, the growth was 93.9%.
For the molecule `COc1cc(-c2nc(C(=O)NCC(=O)NO)nn2-c2ccc(Cl)cc2)cc(OC)c1OC`, the growth is 112%.
In the case of `C=C1C(=O)O[C@H]2[C@H]1CC/C(COC(=O)NCCc1ccc(OC)c(OC)c1)=C\CC[C@@]1(C)O[C@@H]21` it was 55.9%; in that of `CC/C=C\C[C@H](O)C/C=C1/C(=O)C=C[C@@]1(C)C/C=C\CCCC(=O)OC`, 109%; in that of `Cc1ccc2oc(=O)cc(C3c4ccc([nH]4)C(c4cc(=O)oc5ccc(C)cc45)c4ccc([nH]4)C(c4cc(=O)oc5ccc(C)cc45)c4ccc([nH]4)C(c4cc(=O)oc5ccc(C)cc45)c4ccc3[nH]4)c2c1` (configuration not stated), -20.1% (active).
In the case of `COc1cccc2c1C(=O)c1c(O)c3c(c(O)c1C2=O)C[C@](O)(C(=O)CO)C[C@H]3O[C@@H]1C[C@@H](NC(=O)CCCCCN(C)C2(c3ccc(F)cc3)CC3CCC2C3)[C@H](O)[C@@H](C)O1` (some centres not stated) it was 56%; in that of `NC(=NCCCC1(c2ccccc2)CCCC1)Nc1ccc(Cl)cc1`, 38.9%.
For the molecule `CCC#CC[C@H](O)C/C=C1/C(=O)C=C[C@@H]1C/C=C\CCCC(=O)OC`, the growth was 14%.
For the molecule `O=c1oc2c(C(F)(F)F)cccc2cc1-c1csc(Nc2ccc(OCCF)cc2)n1`, the growth was 21.4%.
In the case of `CNC(=O)c1cc(Oc2ccc(NC(=O)Nc3ccc(Cl)c(SC)c3)c(F)c2)ccn1`, the growth is 56.4%.
On to `c1ccc2[nH]c(-c3ccc(Nc4nc(N5CCCC5)nc5[nH]ncc45)cc3)nc2c1`, for which the growth was 4.03% (active).
Consider `CC/C=C\C/C=C\C[C@H]1C/C=C2/C(=O)C=C[C@@H]2C/C=C\CCC(=O)O1`, for which the growth is 13.1%.
In the case of `COc1ccc(CN2c3ccccc3Sc3ccccc32)cc1O` it was 30.2%; in that of `CC/C=C\C[C@H]1C/C=C2/C(=O)C=C[C@H]2C/C=C\CCCC(=O)O1`, 12.4%.
